Experimental findings from the supplement of paper PMC10849652 are described below.

About 8,800 targets were measured; listed, in parts, are those with a hit and a random draw of the rest. About 0.5% of all pairs of compound and target were hits. Unmarked numbers belong to inactive results.

UniProt P67936, sequence (P67936 whole entry, looked up): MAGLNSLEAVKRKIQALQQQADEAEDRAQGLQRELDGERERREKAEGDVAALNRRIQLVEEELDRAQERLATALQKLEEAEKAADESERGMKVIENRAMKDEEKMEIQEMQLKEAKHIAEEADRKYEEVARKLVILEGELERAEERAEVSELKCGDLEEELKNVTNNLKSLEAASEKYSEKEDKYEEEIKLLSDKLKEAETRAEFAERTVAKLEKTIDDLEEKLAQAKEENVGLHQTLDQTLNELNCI
UniProt Q96Q05, sequence (Q96Q05 whole entry, looked up): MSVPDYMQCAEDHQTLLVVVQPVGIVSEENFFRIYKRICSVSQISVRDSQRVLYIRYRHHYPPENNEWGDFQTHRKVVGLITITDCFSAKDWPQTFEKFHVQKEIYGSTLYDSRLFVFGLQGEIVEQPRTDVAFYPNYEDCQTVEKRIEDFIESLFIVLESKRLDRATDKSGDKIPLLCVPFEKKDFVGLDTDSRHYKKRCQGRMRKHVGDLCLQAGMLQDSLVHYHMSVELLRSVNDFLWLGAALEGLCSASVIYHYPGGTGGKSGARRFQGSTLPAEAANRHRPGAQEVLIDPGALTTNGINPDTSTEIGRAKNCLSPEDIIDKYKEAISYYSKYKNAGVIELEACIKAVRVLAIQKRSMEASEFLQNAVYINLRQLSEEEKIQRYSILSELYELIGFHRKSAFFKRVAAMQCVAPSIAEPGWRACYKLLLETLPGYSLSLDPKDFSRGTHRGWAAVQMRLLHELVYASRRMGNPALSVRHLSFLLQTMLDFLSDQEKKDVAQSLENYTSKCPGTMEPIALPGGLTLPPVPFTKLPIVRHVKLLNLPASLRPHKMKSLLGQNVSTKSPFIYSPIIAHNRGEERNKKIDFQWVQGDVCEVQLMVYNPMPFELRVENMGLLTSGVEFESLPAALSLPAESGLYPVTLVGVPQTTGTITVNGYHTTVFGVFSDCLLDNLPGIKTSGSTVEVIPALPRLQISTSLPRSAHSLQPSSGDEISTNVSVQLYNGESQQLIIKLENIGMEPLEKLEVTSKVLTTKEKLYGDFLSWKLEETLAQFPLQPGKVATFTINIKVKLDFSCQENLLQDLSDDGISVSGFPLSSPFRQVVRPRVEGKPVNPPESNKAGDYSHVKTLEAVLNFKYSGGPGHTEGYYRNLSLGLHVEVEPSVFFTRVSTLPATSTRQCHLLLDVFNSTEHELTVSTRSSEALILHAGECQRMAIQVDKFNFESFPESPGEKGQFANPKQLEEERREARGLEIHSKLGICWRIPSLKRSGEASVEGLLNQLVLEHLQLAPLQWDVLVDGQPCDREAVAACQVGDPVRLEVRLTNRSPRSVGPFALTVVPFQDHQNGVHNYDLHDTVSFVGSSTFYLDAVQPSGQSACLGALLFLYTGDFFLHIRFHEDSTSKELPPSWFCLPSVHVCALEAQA
UniProt Q96S44, sequence (Q96S44 whole entry, looked up): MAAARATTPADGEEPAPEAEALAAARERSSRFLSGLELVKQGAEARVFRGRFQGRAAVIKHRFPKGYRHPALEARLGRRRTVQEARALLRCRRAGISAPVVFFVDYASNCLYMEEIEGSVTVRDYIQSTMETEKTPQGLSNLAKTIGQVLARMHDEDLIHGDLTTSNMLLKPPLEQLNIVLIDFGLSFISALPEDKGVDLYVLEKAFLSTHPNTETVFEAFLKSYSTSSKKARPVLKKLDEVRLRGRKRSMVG
UniProt Q96CW5, sequence (Q96CW5 whole entry, looked up): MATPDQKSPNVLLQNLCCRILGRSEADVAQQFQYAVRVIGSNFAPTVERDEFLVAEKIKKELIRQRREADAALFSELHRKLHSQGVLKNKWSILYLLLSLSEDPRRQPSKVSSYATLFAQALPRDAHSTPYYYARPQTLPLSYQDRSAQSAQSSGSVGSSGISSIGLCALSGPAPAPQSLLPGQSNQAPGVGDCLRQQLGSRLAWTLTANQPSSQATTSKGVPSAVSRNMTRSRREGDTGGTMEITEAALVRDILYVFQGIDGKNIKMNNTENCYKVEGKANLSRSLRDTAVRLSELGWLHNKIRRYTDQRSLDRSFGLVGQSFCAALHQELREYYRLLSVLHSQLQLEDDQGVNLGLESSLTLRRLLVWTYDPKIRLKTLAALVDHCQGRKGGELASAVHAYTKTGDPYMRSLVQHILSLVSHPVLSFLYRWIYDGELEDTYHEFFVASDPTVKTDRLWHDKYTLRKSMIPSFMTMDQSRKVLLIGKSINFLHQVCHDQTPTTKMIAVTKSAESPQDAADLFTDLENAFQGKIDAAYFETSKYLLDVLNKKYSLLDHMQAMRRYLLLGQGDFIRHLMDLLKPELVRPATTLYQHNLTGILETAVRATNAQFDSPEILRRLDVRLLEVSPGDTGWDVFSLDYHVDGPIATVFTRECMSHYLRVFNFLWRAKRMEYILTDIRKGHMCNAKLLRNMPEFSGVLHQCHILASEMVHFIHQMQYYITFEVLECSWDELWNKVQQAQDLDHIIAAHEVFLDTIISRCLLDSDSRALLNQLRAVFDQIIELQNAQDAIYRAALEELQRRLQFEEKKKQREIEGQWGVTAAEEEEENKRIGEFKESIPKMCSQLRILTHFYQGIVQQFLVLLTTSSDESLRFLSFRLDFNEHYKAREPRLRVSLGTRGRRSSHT
UniProt Q9Y4P3, sequence (Q9Y4P3 whole entry, looked up): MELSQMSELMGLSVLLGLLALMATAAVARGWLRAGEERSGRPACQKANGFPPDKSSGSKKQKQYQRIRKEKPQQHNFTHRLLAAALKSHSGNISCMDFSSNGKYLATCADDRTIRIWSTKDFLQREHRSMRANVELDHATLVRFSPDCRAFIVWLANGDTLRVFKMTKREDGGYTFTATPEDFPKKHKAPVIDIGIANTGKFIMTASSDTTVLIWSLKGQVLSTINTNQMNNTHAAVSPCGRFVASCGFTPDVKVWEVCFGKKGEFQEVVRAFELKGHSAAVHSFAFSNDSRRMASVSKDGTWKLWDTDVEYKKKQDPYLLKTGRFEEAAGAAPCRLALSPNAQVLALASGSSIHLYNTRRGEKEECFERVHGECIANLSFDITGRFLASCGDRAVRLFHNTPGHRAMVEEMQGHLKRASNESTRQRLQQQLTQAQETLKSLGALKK
UniProt Q9NZ01, sequence (Q9NZ01 whole entry, looked up): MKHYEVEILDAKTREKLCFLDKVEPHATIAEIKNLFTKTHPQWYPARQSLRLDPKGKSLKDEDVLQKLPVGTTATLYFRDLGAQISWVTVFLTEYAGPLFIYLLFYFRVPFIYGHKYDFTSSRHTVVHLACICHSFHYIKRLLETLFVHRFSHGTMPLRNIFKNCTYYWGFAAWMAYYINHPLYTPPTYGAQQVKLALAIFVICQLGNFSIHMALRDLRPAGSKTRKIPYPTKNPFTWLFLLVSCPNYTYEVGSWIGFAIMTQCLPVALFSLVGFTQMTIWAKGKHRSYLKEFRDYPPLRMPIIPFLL
UniProt Q12788, sequence (Q12788 whole entry, looked up): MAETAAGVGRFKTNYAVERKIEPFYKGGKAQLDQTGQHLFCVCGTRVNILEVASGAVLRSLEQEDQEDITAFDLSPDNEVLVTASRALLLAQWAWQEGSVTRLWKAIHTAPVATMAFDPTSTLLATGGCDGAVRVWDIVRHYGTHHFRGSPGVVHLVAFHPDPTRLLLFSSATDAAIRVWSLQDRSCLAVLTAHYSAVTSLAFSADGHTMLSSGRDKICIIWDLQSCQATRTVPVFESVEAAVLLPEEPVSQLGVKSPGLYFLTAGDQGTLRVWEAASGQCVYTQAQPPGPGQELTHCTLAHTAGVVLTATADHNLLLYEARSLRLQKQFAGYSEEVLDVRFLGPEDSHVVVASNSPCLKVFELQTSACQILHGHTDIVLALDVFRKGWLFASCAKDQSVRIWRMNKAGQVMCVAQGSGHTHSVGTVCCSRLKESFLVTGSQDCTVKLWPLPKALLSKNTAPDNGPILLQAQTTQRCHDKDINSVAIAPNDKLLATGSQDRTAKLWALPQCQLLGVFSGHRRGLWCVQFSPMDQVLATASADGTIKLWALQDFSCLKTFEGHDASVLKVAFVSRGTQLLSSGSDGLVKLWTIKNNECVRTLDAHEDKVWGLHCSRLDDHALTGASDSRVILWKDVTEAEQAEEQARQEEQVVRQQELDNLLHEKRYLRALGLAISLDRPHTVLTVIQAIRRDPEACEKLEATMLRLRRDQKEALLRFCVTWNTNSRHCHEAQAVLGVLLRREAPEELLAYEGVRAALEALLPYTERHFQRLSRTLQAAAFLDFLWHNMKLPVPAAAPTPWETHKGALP
UniProt P09493, sequence (P09493 whole entry, looked up): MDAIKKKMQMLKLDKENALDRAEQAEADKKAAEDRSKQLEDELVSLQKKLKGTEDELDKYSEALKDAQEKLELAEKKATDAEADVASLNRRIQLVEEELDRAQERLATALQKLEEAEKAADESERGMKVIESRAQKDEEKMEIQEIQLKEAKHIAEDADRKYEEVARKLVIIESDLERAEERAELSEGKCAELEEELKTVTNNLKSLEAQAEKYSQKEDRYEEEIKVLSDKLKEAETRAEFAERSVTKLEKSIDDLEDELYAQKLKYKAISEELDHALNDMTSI
UniProt P68363, sequence (P68363 whole entry, looked up): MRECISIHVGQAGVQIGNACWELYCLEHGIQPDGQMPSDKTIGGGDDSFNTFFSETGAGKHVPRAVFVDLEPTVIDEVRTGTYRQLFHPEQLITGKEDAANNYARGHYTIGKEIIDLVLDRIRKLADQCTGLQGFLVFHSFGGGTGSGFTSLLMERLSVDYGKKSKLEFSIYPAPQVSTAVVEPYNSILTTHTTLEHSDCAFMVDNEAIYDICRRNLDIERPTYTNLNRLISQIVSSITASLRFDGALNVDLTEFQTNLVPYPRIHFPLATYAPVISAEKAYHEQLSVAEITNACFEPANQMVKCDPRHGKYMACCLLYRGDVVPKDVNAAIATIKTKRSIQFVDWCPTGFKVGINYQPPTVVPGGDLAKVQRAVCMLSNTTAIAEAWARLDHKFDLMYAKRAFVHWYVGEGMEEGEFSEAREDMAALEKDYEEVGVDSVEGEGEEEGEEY

Compound in one assay: CCn1cc(-c2ccnc3[nH]c(-c4cccc(CN(C)C)c4)cc23)c(-c2ccc(NC(=O)N(C)C)cc2)n1
The experiment in a line: log2 fold change, soluble protein after heating vs DMSO (PISA); higher = thermal stabilisation; K562 lysate, 10 uM; active = over 0.2 and 3.5 SD of the protein, either way, in both replicates (recomputed). The procedure, abridged: (§1)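 Dounce homogenisation of K562 pellets in PBS pH 7.4 with 1 mM MgCl2 produced a crude extract, used at 1 mg/mL protein. Exposure to 10 μM compound lasted 30 min, and aliquots were then heated for 3 min across 48°C-58°C, pooled and brought to 0.5% NP-40 at 4°C. The supernatant after 21,000xg for 90 min was quantified by TMTpro 16plex LC-MS/MS with channel sums equalised. Duplicate values are given as log-two fold change in thermal stability relative to solvent controls.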
Take TBL2 (UniProt Q9Y4P3): the log2 fold change is -0.029.
Same read-out and setting: for UBR4 (UniProt Q5T4S7) the value was -0.034.
For the target TPM4 isoform 2 (UniProt P67936), the log2 fold change is 0.525 (active).
Same read-out and setting: for TBL3 (UniProt Q12788) the value was -0.005; for TTF2 (UniProt Q9UNY4), -0.003; for TJP1 isoform 2 (UniProt Q07157), -0.046.
Still for that read-out and setting: for TRIM65 (UniProt Q6PJ69) the value was -0.056; for UBE3C (UniProt Q15386), -0.075; for UBAP2 (UniProt Q5T6F2), -0.172.
For TUBA1B (UniProt P68363), the log2 fold change was -0.008.
Same read-out and setting: for TSPAN13 (UniProt O95857) the value was 0.114.

Compound in a further assay: CN1CCC(CNc2ccc3ncc(-c4cccc(OC(F)(F)F)c4)n3n2)CC1
The description is as above. The essentials: as §1
For the target TPP2 (UniProt Q5VZU9), the log2 fold change is 0.088.
In the case of TUBGCP3 (UniProt Q96CW5), the log2 fold change is 0.015.
Regarding TEX30 (UniProt Q5JUR7), the log2 fold change was 0.088.
For TPM1 isoform 4 (UniProt P09493), the log2 fold change is -0.149.
Still for that read-out and setting: for TRAPPC9 isoform 2 (UniProt Q96Q05) the value was 0.019; for TUT4 (UniProt Q5TAX3), 0.083.
In the case of TRIM33 (UniProt H0Y612), the log2 fold change was 0.051.
For the target TECR (UniProt Q9NZ01), the log2 fold change was -0.247.
For the target TP53RK (UniProt Q96S44), the log2 fold change is -0.039.
Still for that read-out and setting: for THEMIS2 (UniProt Q5TEJ8) the value was 0.004; for TTC38 (UniProt Q5R3I4), -0.181.
On the same count and under the same terms, next, TPM4 (UniProt P67936): -0.007.
